# Source: PubChem (Broad Institute)
# Most compounds without a hit are left out; they make up all but 2.3% or so of the library.
# C diff growth: inhibitors of Clostridium difficile growth | Clostridium difficile clinical isolate growth, OD600, 24 h; active compounds read low | growth activity, negative = inhibition, % at 16 µg/mL (by protocol) | 86,000 compounds, 0.25% hits | AID 1259249;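 active means mean growth activity at or below -80% and every replicate also at or below -80%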
# Pf Dd2 growth: blocks growth of Plasmodium falciparum Dd2 parasites; P. falciparum Dd2 growth, SYBR Green, 72 h; active compounds read low; activity change, % at 10 µM; 94,000 compounds, 2.3% hits; AID 1159554; in the data active means activity change below about -80%
# Hits are given with their value; - = inactive; . = not tested or not shown; ! = not confirmed by another sample.
SMILES,C diff growth,Pf Dd2 growth
C[C@H]1CN([C@@H](C)CO)C(=O)c2cc(NC(=O)Nc3ccc(F)cc3)ccc2O[C@@H]1CN(C)C(=O)Nc1cccc2ccccc12,-,-
COc1ccc(S(=O)(=O)Nc2ccc3c(c2)C(=O)N([C@@H](C)CO)C[C@H](C)[C@H](CN(C)C(=O)Nc2ccc(C(F)(F)F)cc2)OCCCC[C@H](C)O3)cc1,-,-
Cc1ccc(S(=O)(=O)N(C)C[C@@H]2Oc3ccc(NC(=O)CCC(F)(F)F)cc3CC(=O)N([C@H](C)CO)C[C@@H]2C)cc1,-,-
COc1ccc2c3c(n(C)c2c1)[C@@H](CO)N(C(=O)Nc1ccc(F)cc1)CC31CCN(C(=O)c2ccc3c(c2)OCO3)CC1,-,-
C[C@@H]1CCCCO[C@H](CN(C)C(=O)Nc2ccc(C(F)(F)F)cc2)[C@@H](C)CN([C@H](C)CO)C(=O)c2cc(NC(=O)Cc3ccccc3)ccc2O1,-,-87.7
C[C@H](CO)N1C[C@H](C)[C@H](CN(C)CC2CC2)Oc2ccc(NC(=O)Nc3cccc4ccccc34)cc2CC1=O,-,-89.2
Cc1ccc(S(=O)(=O)Nc2ccc3c(c2)C(=O)N([C@H](C)CO)C[C@@H](C)[C@@H](CN(C)S(=O)(=O)c2ccc(Cl)cc2)OCCCC[C@H](C)O3)cc1,-,-86
C[C@@H]1CN([C@@H](C)CO)C(=O)c2c(c3ccccc3n2C)-c2ccccc2CO[C@H]1CN(C)Cc1cccc(C(F)(F)F)c1,-,-92
COc1ccc2c3c(n(C)c2c1)[C@@H](CO)NCC31CCN(Cc2ccncc2)CC1,-,-
C[C@@H]1CCCCO[C@@H](CN(C)Cc2ccc(C(F)(F)F)cc2)[C@H](C)CN([C@H](C)CO)C(=O)c2cc(NC(=O)C3CCCCC3)ccc2O1,-,-
CCC(=O)N1[C@H](CO)[C@H](c2ccc(-c3ccccc3OC)cc2)C12CN(C(C)=O)C2,-,-
C[C@@H]1CCCCO[C@H](CN(C)C(=O)Nc2ccccc2)[C@H](C)CN([C@@H](C)CO)C(=O)c2cc(NC(=O)Cc3ccccc3)ccc2O1,.,-
OC[C@H]1[C@@H](c2ccccc2)[C@H](CNCC2CCC2)N1CC1CC1,-,-
C[C@@H]1CN([C@H](C)CO)C(=O)c2cccc(NC(=O)Nc3cccc4ccccc34)c2O[C@@H]1CN(C)C(=O)Nc1ccc(C(F)(F)F)cc1,-,-92
COc1ccc(S(=O)(=O)Nc2ccc3c(c2)C(=O)N([C@@H](C)CO)C[C@@H](C)[C@@H](CN(C)C(=O)Nc2cccc4ccccc24)OCCCC[C@@H](C)O3)cc1,.,-
COc1ccc2c3c(n(C)c2c1)[C@H](CO)NCC31CCN(Cc2ccccc2Cl)CC1,-,-84.6
O=C(C1CCCC1)N1CC[C@@H]2[C@H]1c1cc(C3=CCCCC3)ccc1N[C@@H]2CO,-,-91.6
Fc1cccc(-c2ccc(C3[C@@H]4CN(Cc5cncnc5)C[C@H]3N4)cc2)c1 (stereo partly drawn),-,-86.2!
COc1cccc(-c2ccc3c(c2)[C@H]2[C@H](CCN2C(=O)C2CCCC2)[C@@H](CO)N3)c1,-,-83.1
C[C@@H]1CN([C@@H](C)CO)C(=O)c2cc(NC(=O)Nc3ccc4c(c3)OCO4)ccc2O[C@@H](C)CCCCO[C@H]1CN(C)C(=O)Nc1cccc2ccccc12,-,-
CCCN(C)C[C@H]1Oc2cc(C#Cc3ccccc3OC)ccc2S(=O)(=O)N([C@H](C)CO)C[C@H]1C,-,-81
COc1ccc2c3c([nH]c2c1)[C@H](CO)N(C(=O)NC(C)C)CC31CCN(C(=O)c2ccccn2)CC1,-,-
COc1ccc(S(=O)(=O)Nc2ccc3c(c2)C(=O)N([C@@H](C)CO)C[C@H](C)[C@@H](CN(C)C(=O)Nc2cccc4ccccc24)OCCCC[C@H](C)O3)cc1,-,-
Cc1ccc(S(=O)(=O)Nc2ccc3c(c2)C(=O)N([C@H](C)CO)C[C@H](C)[C@H](CN(C)S(=O)(=O)c2ccc(Cl)cc2)OCCCC[C@H](C)O3)cc1,-,-
COc1cccc(NC(=O)N2[C@@H](CO)[C@@H](c3ccccc3)[C@@H]2CNCC(C)C)c1,-,-81
COc1ccc(S(=O)(=O)Nc2ccc3c(c2)C(=O)N([C@H](C)CO)C[C@@H](C)[C@H](CN(C)C(=O)NC2CCCCC2)OCCCC[C@H](C)O3)cc1,-,-
C[C@@H]1CN([C@H](C)CO)S(=O)(=O)c2ccc(/C=C/c3ccccc3)cc2O[C@@H]1CN(C)C(=O)Nc1cc(F)ccc1F,-,-
C[C@H](CO)N1C[C@H](C)[C@H](CN(C)Cc2ccc(C(F)(F)F)cc2)Oc2ccc(NC(=O)C3CC3)cc2CC1=O,-,-
O=C(Nc1cccc(F)c1)N1CCCCN2[C@H](CO)[C@H](c3ccc(-c4ccccc4F)cc3)[C@H]2C1,-,-
C[C@@H]1CCCCO[C@@H](CN(C)C(=O)Nc2ccc(C(F)(F)F)cc2)[C@H](C)CN([C@@H](C)CO)C(=O)c2cc(NC(=O)Nc3ccc(F)cc3)ccc2O1,-,-
